Here are results for 5 compounds from PubChem BioAssay.

Calls of active or inactive are those of the source.

The test system of test [1] is PRMT1 (protein arginine N-methyltransferase 1). Put plainly: small molecules binding arginine methyltransferase PRMT1 – biochemical, small-molecule microarray, 635 nm fluorescence, primary screen (AID 1088).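 Note: binding of Prmt1 protein to compounds spotted on small-molecule microarray slides.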 The following applies: higher = more signal.
The nature of test [2]: growth effects on S. cerevisiae YJM789 – YJM789 clinical isolate, OD600, 24 h, basal, primary screen (AID 1089).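 Note: growth of clinical yeast isolate S. cerevisiae YJM 789 seeded 1000 cells per well; test concentration not given here.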 The following applies: higher = more signal, called active from +8 up or from −8 down.
A short description of test [3]: S. pombe growth modifiers, basal conditions – strain 972, OD600, 24 h, no modulator, primary screen (AID 1090).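 Note: basal condition with compound alone and no growth modifier present; test concentration not given here.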 The note with it: S. pombe 972 growth, higher = more signal, called active from +8 up or from −8 down.
A short description of test [4]: budding yeast growth modifiers under rapamycin – strain BY4716, OD600, 96 h, primary screen (AID 1091). Note: test concentration not given here. The note with it: S. cerevisiae BY4716 + rapamycin, higher = more signal, called active from +8 up or from −8 down.
Test [5] has as its target Torsin-1A-interacting protein 2 (Homo sapiens) (UniProt Q8NFQ8). Put plainly: small molecules binding lysate-expressed LULL1 – cell lysate, human LULL1 lysate, 635/667 nm fluorescence, primary screen (AID 1092).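 Note: probe is lysate of COS7 cells overexpressing human LULL1; score merges per-feature 667 nm fluorescence with signal-to-noise.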 The following applies: small-molecule microarray, hLULL1 lysate binding, 635 nm fluorescence; higher = more signal.
Test [6] is described as follows: optical density change of DRC41 E. coli – strain DRC41, OD650, 24 h, E. coli filamentation project, primary screen (AID 1093).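 Note: MC1000 strain lacking acrAB efflux and sulA so SOS filamentation is blocked; test concentration not given here.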 The following applies: E. coli DRC41 growth, higher = more signal, called active from +8 up or from −8 down.
A short description of test [7]: probe aLefty2 binding to arrayed compounds – biochemical, biotinylated probe, 635/667 nm fluorescence, primary screen (AID 1094).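 Note: score merges spot fluorescence near 667 nm with spot signal-to-noise ratio.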 The note with it: small-molecule microarray, higher = more signal.
Test [8] concerns Noggin (protein binding on small-molecule microarray). Description: small molecules binding Noggin protein – biochemical, 635/667 nm fluorescence, primary screen (AID 1095).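 Note: score merges 667 nm feature fluorescence with signal to noise over triplicate slides.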 The following applies: 635 nm fluorescence, higher = more signal.
For test [9], the target named is Neurogenic locus notch homolog protein 3 (Homo sapiens) (UniProt Q9UM47). Description: small molecules binding NOTCH3 protein – biochemical, 635/667 nm fluorescence, primary screen (AID 1096). The following applies: small-molecule microarray, 635 nm fluorescence, higher = more signal.
Test [10] can be described thus: probe aEGFR binding to arrayed compounds – biochemical, biotinylated probe, 635/667 nm fluorescence, primary screen (AID 1097).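 Note: probe is a biotinylated anti-EGFR antibody binding compounds printed on slides; score combines fluorescence near 667 nm and signal to noise of each spot.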 The following applies: small-molecule microarray, higher = more signal.
Test [11] relates to Plasmodium falciparum Sir2 (PF13_0152, Sir2A). Put plainly: Plasmodium falciparum Sir2A binding compounds – biochemical, small-molecule microarray, 635 nm fluorescence, primary screen (AID 1098).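 Note: score merges spot fluorescence intensity with its signal-to-noise ratio.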 The note with it: fluorescence 635 nm, higher = more signal.
The nature of test [12]: probe aDKK1 binding to arrayed compounds – biochemical, biotinylated probe, 635/667 nm fluorescence, primary screen (AID 1099).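 Note: score merges 667nm spot fluorescence with signal to noise across triplicate slides; reference of the scale not given here.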 The following applies: small-molecule microarray, higher = more signal.
A short description of test [13]: probe aCHRDL2 binding to arrayed compounds – biochemical, biotinylated probe, 635/667 nm fluorescence, primary screen (AID 1100). The following applies: small-molecule microarray, higher = more signal.
A short description of test [14]: change in splice reporter luminescence, either direction, cell-based, HEK293, spliceosome inhibition project, primary screen (AID 1101).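 Note: HEK293 cells carrying a splicing-competent luciferase reporter gene; test concentration not given here.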 The following applies: HEK293 splicing luciferase reporter, 24 h, higher = more signal, called active from +8 up or from −8 down.
The target of test [15] is Fibroblast growth factor 10 (Homo sapiens) (UniProt O15520). Description: compounds binding fibroblast growth factor 10 – biochemical, small-molecule microarray, 635 nm fluorescence, primary screen (AID 1102). The following applies: FGF10 binding, fluorescence 635 nm, higher = more signal.
The test system of test [16] is glycogen synthase kinase-3 (GSK3A per assay name; protocol says GSK3B). Put plainly: compounds binding glycogen synthase kinase-3 – biochemical, small-molecule microarray, 635 nm fluorescence, GSK3A, primary screen (AID 1103). Note: the record names both GSK3A and GSK3B. The following applies: fluorescence 635 nm, higher = more signal.
Test [17] concerns the target Epidermal growth factor receptor (Homo sapiens) (UniProt P00533). Put plainly: compounds binding epidermal growth factor receptor – biochemical, small-molecule microarray, 635 nm fluorescence, primary screen (AID 1104).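 Note: score merges 667 nm emission intensity with spot signal to noise over triplicate slides.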 The note with it: EGFR binding, higher = more signal.
In test [18] the target is Follistatin-related protein 3 (Homo sapiens) (UniProt O95633). Put plainly: compounds binding follistatin-related protein 3 – biochemical, small-molecule microarray, 635 nm fluorescence, primary screen (AID 1105).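 Note: score merges emission near 667 nm and signal to noise per printed spot across three slides.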 The note with it: FSTL3 binding, higher = more signal.
Test [19] deals with Dickkopf-related protein 1 (Homo sapiens) (UniProt O94907). Put plainly: small molecules binding DKK1 protein – biochemical, small-molecule microarray, 635 nm fluorescence scan, primary screen (AID 1106).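 Note: score merges emission near 667 nm with signal to noise over three replicate slides.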 The following applies: higher = more signal.
Test [20] deals with Inhibin beta A chain (activin A). Description: small molecules binding activin A – biochemical, small-molecule microarray, 635 nm fluorescence scan, primary screen (AID 1107).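 Note: mouse activin A protein probed at 4.33 µg/mL on printed slides; score merges bound-protein fluorescence near 667 nm with spot signal-to-noise.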 The note with it: INHBA, higher = more signal.

Fibroblast growth factor 10 (Homo sapiens), sequence (O15520 whole entry, looked up): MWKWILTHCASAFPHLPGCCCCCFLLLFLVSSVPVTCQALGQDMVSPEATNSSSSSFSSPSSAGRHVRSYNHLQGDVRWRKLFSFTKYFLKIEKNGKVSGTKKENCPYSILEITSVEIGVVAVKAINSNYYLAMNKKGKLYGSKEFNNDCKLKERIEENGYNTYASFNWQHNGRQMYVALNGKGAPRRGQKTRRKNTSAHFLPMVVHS
Neurogenic locus notch homolog protein 3 (Homo sapiens), sequence (Q9UM47 whole entry, looked up): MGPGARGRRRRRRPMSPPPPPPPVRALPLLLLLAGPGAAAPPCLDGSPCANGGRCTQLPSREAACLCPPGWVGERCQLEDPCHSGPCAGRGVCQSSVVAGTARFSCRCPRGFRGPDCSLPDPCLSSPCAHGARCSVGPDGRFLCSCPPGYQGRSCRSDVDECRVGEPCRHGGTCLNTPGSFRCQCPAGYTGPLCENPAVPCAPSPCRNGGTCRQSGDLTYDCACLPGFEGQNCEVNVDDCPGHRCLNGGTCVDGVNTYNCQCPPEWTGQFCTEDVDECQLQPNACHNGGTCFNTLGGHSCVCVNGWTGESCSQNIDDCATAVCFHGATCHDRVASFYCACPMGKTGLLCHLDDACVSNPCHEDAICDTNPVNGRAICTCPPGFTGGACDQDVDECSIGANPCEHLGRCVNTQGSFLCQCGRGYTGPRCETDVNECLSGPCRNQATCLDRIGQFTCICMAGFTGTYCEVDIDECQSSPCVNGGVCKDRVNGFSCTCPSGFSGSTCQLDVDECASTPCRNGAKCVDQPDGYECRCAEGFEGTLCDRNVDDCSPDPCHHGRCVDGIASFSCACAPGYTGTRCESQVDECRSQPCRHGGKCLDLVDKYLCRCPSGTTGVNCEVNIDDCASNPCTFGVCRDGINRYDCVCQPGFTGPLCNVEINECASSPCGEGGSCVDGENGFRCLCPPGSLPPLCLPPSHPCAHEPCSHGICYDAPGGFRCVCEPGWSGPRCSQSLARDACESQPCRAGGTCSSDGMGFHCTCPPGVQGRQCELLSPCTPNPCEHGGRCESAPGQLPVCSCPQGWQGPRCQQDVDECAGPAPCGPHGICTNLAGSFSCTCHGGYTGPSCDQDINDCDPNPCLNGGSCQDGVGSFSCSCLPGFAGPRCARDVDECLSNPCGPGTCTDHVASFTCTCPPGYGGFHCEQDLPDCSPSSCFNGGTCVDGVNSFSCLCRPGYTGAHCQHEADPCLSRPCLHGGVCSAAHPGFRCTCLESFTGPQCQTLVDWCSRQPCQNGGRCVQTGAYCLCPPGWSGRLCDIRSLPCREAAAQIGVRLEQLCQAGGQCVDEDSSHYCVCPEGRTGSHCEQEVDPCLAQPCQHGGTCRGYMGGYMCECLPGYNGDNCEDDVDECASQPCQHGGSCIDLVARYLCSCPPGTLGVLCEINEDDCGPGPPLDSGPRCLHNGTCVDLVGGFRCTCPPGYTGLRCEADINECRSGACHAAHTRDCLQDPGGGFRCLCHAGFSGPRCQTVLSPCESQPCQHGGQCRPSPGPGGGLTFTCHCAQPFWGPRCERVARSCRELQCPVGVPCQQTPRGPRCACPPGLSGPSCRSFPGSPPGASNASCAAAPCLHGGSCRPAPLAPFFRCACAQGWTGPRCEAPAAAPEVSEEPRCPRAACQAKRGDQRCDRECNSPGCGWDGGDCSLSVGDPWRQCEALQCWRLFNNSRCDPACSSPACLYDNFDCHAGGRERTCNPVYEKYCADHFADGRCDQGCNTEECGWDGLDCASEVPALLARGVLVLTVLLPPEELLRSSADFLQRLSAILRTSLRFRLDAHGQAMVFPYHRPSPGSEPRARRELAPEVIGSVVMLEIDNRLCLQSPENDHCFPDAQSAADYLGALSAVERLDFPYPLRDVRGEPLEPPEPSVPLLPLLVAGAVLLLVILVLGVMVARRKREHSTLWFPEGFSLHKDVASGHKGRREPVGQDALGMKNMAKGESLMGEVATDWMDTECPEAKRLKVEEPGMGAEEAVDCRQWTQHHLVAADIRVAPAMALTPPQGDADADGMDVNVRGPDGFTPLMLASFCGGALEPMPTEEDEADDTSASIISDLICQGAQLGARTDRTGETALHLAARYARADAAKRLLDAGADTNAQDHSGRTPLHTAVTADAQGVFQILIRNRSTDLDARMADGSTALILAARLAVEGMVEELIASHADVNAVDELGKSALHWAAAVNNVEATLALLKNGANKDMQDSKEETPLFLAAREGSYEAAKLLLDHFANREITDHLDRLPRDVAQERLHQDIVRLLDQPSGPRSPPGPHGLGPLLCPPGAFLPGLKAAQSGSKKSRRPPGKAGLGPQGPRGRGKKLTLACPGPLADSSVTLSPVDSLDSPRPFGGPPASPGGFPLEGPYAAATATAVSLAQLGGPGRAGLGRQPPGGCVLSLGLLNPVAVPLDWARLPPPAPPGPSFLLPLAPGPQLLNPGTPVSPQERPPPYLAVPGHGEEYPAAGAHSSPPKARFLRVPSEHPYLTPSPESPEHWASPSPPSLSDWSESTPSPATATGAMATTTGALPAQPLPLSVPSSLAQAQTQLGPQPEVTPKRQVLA
Follistatin-related protein 3 (Homo sapiens), sequence (O95633 whole entry, looked up): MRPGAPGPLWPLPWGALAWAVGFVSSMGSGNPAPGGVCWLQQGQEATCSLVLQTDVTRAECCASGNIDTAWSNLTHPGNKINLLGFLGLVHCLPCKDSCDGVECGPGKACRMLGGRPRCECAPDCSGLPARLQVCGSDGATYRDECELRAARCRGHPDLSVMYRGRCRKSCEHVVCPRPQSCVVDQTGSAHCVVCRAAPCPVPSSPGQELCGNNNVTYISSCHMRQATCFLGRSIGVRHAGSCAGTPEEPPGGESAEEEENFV
Dickkopf-related protein 1 (Homo sapiens), sequence (O94907 whole entry, looked up): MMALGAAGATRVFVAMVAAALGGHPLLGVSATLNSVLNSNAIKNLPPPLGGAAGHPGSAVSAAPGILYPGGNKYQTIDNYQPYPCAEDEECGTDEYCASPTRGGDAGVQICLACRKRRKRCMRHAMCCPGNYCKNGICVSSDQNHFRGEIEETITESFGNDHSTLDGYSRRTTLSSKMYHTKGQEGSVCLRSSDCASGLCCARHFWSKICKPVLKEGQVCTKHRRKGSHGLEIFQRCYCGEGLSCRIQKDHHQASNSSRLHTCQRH
Torsin-1A-interacting protein 2 (Homo sapiens), sequence (Q8NFQ8 whole entry, looked up): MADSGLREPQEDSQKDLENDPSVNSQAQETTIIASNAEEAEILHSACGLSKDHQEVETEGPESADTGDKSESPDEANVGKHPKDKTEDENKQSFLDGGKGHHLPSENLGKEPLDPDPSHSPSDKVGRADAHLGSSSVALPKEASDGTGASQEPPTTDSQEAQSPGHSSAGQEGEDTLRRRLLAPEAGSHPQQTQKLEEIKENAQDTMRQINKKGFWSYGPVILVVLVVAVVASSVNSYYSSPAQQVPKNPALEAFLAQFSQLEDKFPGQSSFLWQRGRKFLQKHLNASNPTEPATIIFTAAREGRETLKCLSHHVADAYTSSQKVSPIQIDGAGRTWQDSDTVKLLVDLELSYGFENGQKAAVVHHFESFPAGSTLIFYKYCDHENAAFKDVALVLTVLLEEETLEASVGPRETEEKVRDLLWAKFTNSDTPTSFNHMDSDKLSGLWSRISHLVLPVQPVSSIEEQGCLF
Epidermal growth factor receptor (Homo sapiens), sequence (P00533 whole entry, looked up): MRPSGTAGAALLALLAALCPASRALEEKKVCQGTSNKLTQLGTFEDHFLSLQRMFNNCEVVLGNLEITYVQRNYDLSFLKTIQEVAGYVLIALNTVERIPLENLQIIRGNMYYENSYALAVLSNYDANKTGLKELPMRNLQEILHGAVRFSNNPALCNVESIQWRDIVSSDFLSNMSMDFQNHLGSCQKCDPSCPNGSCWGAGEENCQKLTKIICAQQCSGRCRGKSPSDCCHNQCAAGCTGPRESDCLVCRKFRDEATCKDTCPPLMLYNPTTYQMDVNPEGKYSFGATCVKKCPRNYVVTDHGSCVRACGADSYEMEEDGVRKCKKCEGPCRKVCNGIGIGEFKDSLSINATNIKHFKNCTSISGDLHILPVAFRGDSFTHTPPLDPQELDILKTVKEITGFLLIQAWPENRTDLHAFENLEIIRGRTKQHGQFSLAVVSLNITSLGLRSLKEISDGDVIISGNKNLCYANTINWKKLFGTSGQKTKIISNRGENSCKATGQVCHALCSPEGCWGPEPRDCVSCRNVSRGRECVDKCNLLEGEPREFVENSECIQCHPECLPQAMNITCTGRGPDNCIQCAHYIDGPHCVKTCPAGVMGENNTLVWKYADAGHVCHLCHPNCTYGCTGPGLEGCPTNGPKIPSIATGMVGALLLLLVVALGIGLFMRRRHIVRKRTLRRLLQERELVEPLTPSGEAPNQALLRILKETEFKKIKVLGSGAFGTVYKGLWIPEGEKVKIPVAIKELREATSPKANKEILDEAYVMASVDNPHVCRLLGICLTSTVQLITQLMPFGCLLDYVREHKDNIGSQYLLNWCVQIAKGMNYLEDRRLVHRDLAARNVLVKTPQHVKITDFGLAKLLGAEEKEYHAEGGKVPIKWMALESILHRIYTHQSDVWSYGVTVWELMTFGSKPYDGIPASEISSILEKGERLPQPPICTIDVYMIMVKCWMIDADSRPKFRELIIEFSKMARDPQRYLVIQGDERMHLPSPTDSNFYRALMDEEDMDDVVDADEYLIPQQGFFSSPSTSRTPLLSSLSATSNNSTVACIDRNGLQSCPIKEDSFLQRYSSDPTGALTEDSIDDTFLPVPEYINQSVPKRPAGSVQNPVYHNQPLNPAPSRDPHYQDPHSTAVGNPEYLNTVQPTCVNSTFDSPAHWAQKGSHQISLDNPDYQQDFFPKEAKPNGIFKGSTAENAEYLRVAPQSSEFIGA

In the case of `CCOC(=O)NN=C1C[C@@H](O)[C@@H](O)[C@@H]2[C@@H]3C(=O)N(CC)C(=O)[C@@H]3CC[C@H]12`, the composite z-score is -0.0481 in [1]; 0.458 in test [5]; -0.25 in test [7]; 0.583 in test [8]; -0.387 in test [9]; -0.034 in test [10]. Also, the composite z-score in [11] was -0.04; in test [12] it was -0.115; in [13], -0.254; in test [15], 0.125; in [16] it was -0.256; in test [17] it was 0.283. Also, the composite z-score in test [18] was -0.188; in test [19], 0.191; in [20], -0.145. Moreover, the z-score in test [2] was 0.213 (inactive); in test [3], 0.324 (inactive); in test [4] it was 0.71 (inactive); in [6] it was 0.312 (inactive); in test [14] it was -0.322 (inactive).
Turning to `CCN1C(=O)[C@H]2[C@H]3[C@H](O)[C@H](O)CC(=NO[C@@H](C)c4cc(-c5c(C)cc(C)cc5C)no4)[C@@H]3CC[C@H]2C1=O`, the composite z-score in test [1] is 1.55; in [5], 2; in test [7], -0.0283; in test [8], 0.529; in test [9], 0.994; in [10], 0.123. Also, the composite z-score was 0.808 in test [11]; 0.101 in test [12]; -0.239 in [13]; 0.841 in test [15]; 1.24 in test [16]; 0.451 in test [17]. In addition, the composite z-score in test [18] was 1.18; in [19], 0.647; in [20] it was -0.989. In addition, the z-score is -0.393 (inactive) in test [2]; -1.15 (inactive) in [3]; -0.875 (inactive) in test [4]; 1.16 (inactive) in test [6]; -0.111 (inactive) in test [14].
For the compound `C[C@H]1CC[C@H]2C(=O)OC(COc3ccc(C(C)(C)C)cc3)CN2[C@@H]1c1ccc(Br)cc1` (stereo not given in full), the composite z-score in test [1] is 1.02; in test [5] it was 1.25; in [7], -0.139; in [8], 0.756; in test [9] it was 0.165; in test [10], -0.175. Besides, the composite z-score in test [11] is 0.528; in [12] it was -0.254; in test [13], -0.242; in test [15] it was 0.172; in test [16], 0.364; in test [17] it was -0.128. Further, the composite z-score in test [18] was 0.58; in [19], -0.039; in [20], 0.451. Also, the z-score in test [2] is -0.498 (inactive); in test [3], -17.9 (active); in test [4], -1.73 (inactive); in [6], 1.24 (inactive); in test [14] it was -0.216 (inactive).
Regarding `C=CC[C@@H]1C=C[C@H](ON=C(C)CCN2CCCCc3nc(C)c(C)cc32)[C@@H](CO)O1`, the composite z-score in test [1] is 1.47; in [5] it was 1.77; in test [7], -0.0769; in test [8], 1.21; in [9], 0.67; in [10], 0.044. Also, the composite z-score in test [11] is 1.14; in [12] it was -0.406; in [13] it was -0.804; in [15], 0.497; in [16], 1.29; in [17], 1.51. Besides, the values for the composite z-score in test [18], in test [19] and in [20] were 1.43, 1.63 and 1.5, respectively. For the same compound, the z-score in test [2] was -1.19 (inactive); in test [3] it was 0.805 (inactive); in test [4], -0.508 (inactive); in test [6], -0.0376 (inactive); in test [14], -0.102 (inactive).
With `CC(=O)OC[C@H]1O[C@H](CC=NOC[C@@H](O)COCc2ccco2)C=C[C@@H]1OC(C)=O`, the composite z-score in test [1] is 1.54; in [5], -0.275; in [7], 0.0658; in test [8], 1.77; in test [9], -0.084; in test [10], 0.495. Also, the composite z-score was 0.717 in test [11]; -0.233 in test [12]; -1.06 in test [13]; 0.397 in test [15]; 1.24 in test [16]; 1.58 in test [17]. The composite z-score in test [18] amounted to 1.37; in test [19], 1.74; in [20], 1.14. For the same compound, the z-score in test [2] is 0.441 (inactive); in test [3], -0.0992 (inactive); in test [4], 0.116 (inactive); in test [6] it was 0.53 (inactive); in test [14], -0.0391 (inactive).
